Results taken from PubChem BioAssay.
Active and inactive are the calls of the source.

Assay: E. coli DRC41 culture turbidity changes, primary screen, E. coli filamentation inducer project, strain DRC41, OD650, 48 h (AID 1152);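 also: E. coli MC1000 strain DRC41 lacking acrAB efflux pump and sulA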
Conditions: E. coli DRC41 (acrAB sulA), higher = more signal, called active from +8 up or from −8 down

Compound	z-score
C=CCN1C(=O)[C@]2(CCS(=O)(=O)c3ccccc3)N=C(c3ccc(OCCCO)cc3)O[C@@H]2c2ccccc21	0.836 (inactive)
NC(=O)NCC#Cc1ccc2c(c1)[C@]1(C(=O)N2)[C@H](c2ccccc2OCCO)N2[C@H](c3ccccc3)[C@H](c3ccccc3)OC(=O)[C@H]2[C@@H]1C(=O)O	0.851 (inactive)
NCCCCCNC(=O)[C@H]1C[C@H]2C(=O)N3CCC[C@H]3C(=O)N2[C@H]1c1cccc(OCCO)c1	-0.068 (inactive)
COc1ccc([Si](C)(C)[C@@H]2[C@@H](CCO)O[C@]3(C(=O)N(Cc4cccc(NC(=O)[C@H](C)O)c4)c4ccccc43)[C@H]2C)cc1	-1.19 (inactive)
CCCCN1CC=CC23O[C@@H]4/C=C\CCCOC(=O)C4[C@H]2C(=O)N(CCO)[C@@H]3C1=O (stereo partly specified)	1.18 (inactive)

Assay: small-molecule binders of probe aLefty1, primary screen, biochemical, small-molecule microarray, 635/667 nm fluorescence (AID 1153);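 also: score merges spot fluorescence with signal-to-noise ratio from the scanned slide images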
Conditions: higher = more signal

Compound	composite z-score
[N-]=[N+]=NCc1ccccc1[C@@H]1OC(c2ccc(OCCCO)cc2)=N[C@]1(CCS(=O)(=O)c1ccccc1)C(=O)O	0.186
CC1CC/C=C\[C@H]2OC34C=CCN(c5ccc(Cl)cc5)C(=O)[C@H]3N(C(C)CO)C(=O)[C@]4(C)C2C(=O)O1 (stereo partly specified)	-0.284
C=CC[C@]1(C(=O)N2CCCCC2)N=C(c2ccc(OCCCO)cc2)O[C@H]1c1ccccc1CN=[N+]=[N-]	0.454
COc1ccc([Si](C)(C)[C@H]2[C@H](CC(=O)N3CCC[C@H]3CO)O[C@@]3(C(=O)N(Cc4ccc(N5CCOC5=O)cc4)c4ccccc43)[C@@H]2C)cc1	0.298
Cc1cc(C)c(C(O)C2C=CC3C(=O)N(c4ccccc4)C(=O)C3N2Nc2ccccc2F)c(C)c1 (stereo unspecified)	-0.0111
CC[C@@H]1O[Si](C(C)C)(C(C)C)c2c1cc(-c1cc(C)c(OC)c(C)c1)nc2-c1ccc(Oc2ccccc2)cc1	0.0101
O[C@@H](Cc1ccccc1)[C@@H](/C=C/C1CC1)N(CC#Cc1ccccc1)Cc1ccccc1Br	0.187
COC(=O)C/C=C/C[C@]1(O)C(=O)N(C)c2ccccc21	-0.147
C=CC[C@@]1(C(=O)NCCCOC)N=C(c2ccc(OCCCO)cc2)O[C@@H]1c1ccccc1N=[N+]=[N-]	0.545
COC(=O)[C@@H]1N=C(c2ccc(OCCCO)cc2)O[C@@H]1C	0.0945
CCCC=C(CCC)[C@@H](NC(=O)c1cccs1)c1ccc(C(=O)OC)cc1	0.911
COc1cc(NN2C(C(O)c3cc(OC)c(OC)c(OC)c3)C=CC3C(=O)N(C)C(=O)C32)cc(OC)c1OC (stereo unspecified)	0.179
COc1cc(OC)c(C(O)C2C=CC3C(=O)N(Cc4ccccc4)C(=O)C3N2n2cnnc2)cc1Br (stereo unspecified)	0.0509
C=CCC(OC(C)=O)[C@@H]1[C@@H](N(Cc2cc3ccccc3o2)C(=O)Cc2ccc(F)cc2)c2cc(OCCCO)ccc2N1C(=O)Cc1ccc2ccccc2c1 (stereo partly specified)	0.051
COc1ccc(CCNC(=O)[C@@H]2c3ccccc3C(=O)N(C3CCCCC3)[C@H]2c2ccc(CO)cc2)cc1	-0.0149
C[N+](C)(C)CCCC[C@@H]1NC(=O)[C@@H]2C[C@H](C(=O)NCCCCCCN)[C@H](c3cccc(OCCO)c3)N2C1=O	2.07
O=C1C2C=CC(C(O)C3CC=CCC3)N(Nc3ccccc3)C2C(=O)N1c1ccccc1 (stereo unspecified)	0.663
O=C1C2C=CC(C(O)c3ccco3)N(Nc3ccccc3F)C2C(=O)N1c1ccccc1 (stereo unspecified)	0.361
COC(=O)c1c(CC[C@@H](CO)NC(=O)N2CCC[C@H]2Cn2cc(C3(O)CCCCC3)nn2)oc(C(C)=O)c1C(=O)OC	-0.101
C=C(/C(=C/C[C@H](OC(=O)c1ccncc1)c1ccc(CO)o1)c1cnc2ccccc2c1)C(C)C	0.0844
COCC(=C=CC[C@H](O)c1ccccc1OCCO)C[C@H](O)c1ccccn1	-0.224
CC(C)c1ccc(NN2C(C(O)c3ccc(F)cc3)C=CC3C(=O)N(c4ccccc4)C(=O)C32)cc1 (stereo unspecified)	0.498
CO[C@H]1O[C@H](CO)[C@@H](OC(=O)Nc2ccc3c(c2)OCO3)[C@H](OC(=O)Nc2ccc3c(c2)OCO3)[C@@H]1OC(=O)Nc1ccc2c(c1)OCO2	0.26
CCCNC(=O)[C@@H]1c2ccccc2C(=O)N(Cc2ccc(OC(F)(F)F)cc2)[C@H]1c1ccc(CO)cc1	-0.0099
CCOC(=O)C[C@H]1[C@H](OC(=O)c2cc3ccccc3oc2=O)[C@@H](NC(=O)c2ccccc2)c2cc(OCCCO)ccc2N1C(=O)c1ccccc1	0.158
CCCNC(=O)[C@@]1(C)c2ccccc2C(=O)N(c2ccc(C)cn2)[C@H]1c1ccc(CO)cc1	0.0533
